Assay outcomes (PubChem)
PKD1 inh: blocks activity of human protein kinase D1 | Q15139 | PKD1 kinase fluorescence polarization assay | inhibition, % (test concentration not listed) | 200,000 tested, 0.056% active | AID 797
LANA-H2B inh: blocks KSHV LANA binding to histone H2A/H2B | cell-free LANA-H2A/H2B peptide, fluorescence polarization | 320,000 tested, 0.6% active | inhibition, % (concentration not given with the values) | Q9QR71 | AID 2629; in the data active means inhibition mostly above about 10%, no sharp cut-off; inactive means mostly below about 6.7%
Target sequence (Q9QR71 whole entry, looked up): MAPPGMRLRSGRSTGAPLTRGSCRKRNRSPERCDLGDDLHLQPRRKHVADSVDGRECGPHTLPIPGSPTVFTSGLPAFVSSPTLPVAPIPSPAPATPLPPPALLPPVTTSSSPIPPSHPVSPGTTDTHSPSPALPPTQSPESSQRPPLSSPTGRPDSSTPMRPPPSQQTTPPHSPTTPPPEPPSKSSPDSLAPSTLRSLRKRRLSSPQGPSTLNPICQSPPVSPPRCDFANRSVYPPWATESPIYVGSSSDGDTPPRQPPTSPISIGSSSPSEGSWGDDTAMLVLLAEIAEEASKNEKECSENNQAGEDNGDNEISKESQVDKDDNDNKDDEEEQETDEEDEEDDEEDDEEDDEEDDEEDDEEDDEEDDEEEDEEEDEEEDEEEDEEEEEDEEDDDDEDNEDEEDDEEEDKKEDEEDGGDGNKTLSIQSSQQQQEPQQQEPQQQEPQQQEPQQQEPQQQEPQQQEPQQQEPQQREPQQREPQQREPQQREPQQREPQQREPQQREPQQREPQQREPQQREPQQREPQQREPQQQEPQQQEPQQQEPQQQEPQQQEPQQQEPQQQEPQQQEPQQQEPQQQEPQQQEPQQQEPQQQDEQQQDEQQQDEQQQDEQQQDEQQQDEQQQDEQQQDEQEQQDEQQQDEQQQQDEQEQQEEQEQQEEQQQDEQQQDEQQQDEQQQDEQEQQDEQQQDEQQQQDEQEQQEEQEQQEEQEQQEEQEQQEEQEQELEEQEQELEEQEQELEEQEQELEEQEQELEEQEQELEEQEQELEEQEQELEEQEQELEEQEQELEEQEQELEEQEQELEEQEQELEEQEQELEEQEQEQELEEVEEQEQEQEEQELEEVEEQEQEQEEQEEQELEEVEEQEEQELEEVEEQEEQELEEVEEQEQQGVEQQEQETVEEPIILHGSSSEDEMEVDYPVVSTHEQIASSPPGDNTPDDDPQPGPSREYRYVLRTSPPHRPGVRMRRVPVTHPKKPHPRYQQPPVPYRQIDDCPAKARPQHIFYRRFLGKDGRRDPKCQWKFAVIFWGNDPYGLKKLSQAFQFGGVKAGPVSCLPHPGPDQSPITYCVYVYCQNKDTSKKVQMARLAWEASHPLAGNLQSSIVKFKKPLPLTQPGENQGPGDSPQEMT
HDAC3 inh: inhibitors of human histone deacetylase 3. O15379. recombinant HDAC3, fluorogenic peptide/trypsin coupled, fluorescence. inhibition, % at 8.3 µM. 320,000 tested, 0.15% active; in the data active means inhibition above about 26%, passing the limit was not always enough
GRK2 aptamer HTS: inhibitors of human GRK2 displacing RNA aptamer; 330,000 tested, 0.59% active; P25098; AID 488847; inhibition of aptamer binding, % at 10 µM; bead flow cytometry, FAM-aptamer displacement from GRK2;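 active means inhibition of aptamer binding above 40%, roughly 3 SD of noise, on plates passing a quality check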;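 further: median bead fluorescence of bound FAM aptamer so fluorescent compounds give negative values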
VLA-4 inh: inhibition in a human VLA-4 binding assay; VLA-4 expressing cells, ligand binding flow cytometry; inhibition, % (about 7 µM as worked out from the volumes in the protocol); 330,000 tested, 0.2% active; AID 2557
Pemphigus Ab inh: blocks pemphigus antibody binding to human desmoglein-3 | P32926 | DSG3-coupled beads, scFv-anti-DSG3-GFP binding, flow cytometry; active compounds read low | binding (percent of control), % at 10 µM | 310,000 tested, 0.48% active;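 active means binding more than 3 SD below its plate's average and above zero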;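 further: hits lower antibody fragment binding to DSG3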
GRK2 CP1: confirmation of human GRK2 inhibitors displacing RNA aptamer; shares compounds with GRK2 aptamer HTS; bead-bound GRK2, FAM-aptamer displacement, flow cytometry; aptamer displacement, % at 10 µM; 2,000 tested, 4% active; AID 504451;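 active means aptamer displacement above 40%, near three times the noise of non-fluorescent compounds, on plates passing quality checks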;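 further: negative values mostly reflect intrinsic compound fluorescence rather than true enhancement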
FAM quench CP1: counter-screen for GRK2 aptamer inhibitors: fluorescent aptamer quenchers; shares compounds with GRK2 aptamer HTS; fluorescence response (% of DMSO), % at 10 µM; 2,000 tested, under 10 active; Carboxyfluorescein RNA aptamer on beads, flow cytometry quenching; active compounds read low;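 active means compounds that quench the bead-bound fluorescent RNA probe, cutting fluorescence to under half of the solvent control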;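 further: counterscreen run without GRK2 so only probe quenching by compound is measured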
The depositor's hits bear a star; x = not tested or not shown; ! = not confirmed by another sample. The list is not random: actives were taken first. Their share in the collection is about 1.8%. Unless noted, no stated cut-off is given here; in the data, active means inhibition above about 50%; inactive means the rest.

SMILES | PKD1 inh | LANA-H2B inh | HDAC3 inh | GRK2 aptamer HTS | VLA-4 inh | Pemphigus Ab inh | GRK2 CP1 | FAM quench CP1
CCCCc1ccc(NC(=O)CSCc2cc(=O)[nH][nH]2)cc1 | -11 | 0 | 4 | 6 | 2 | 106 | x | x
O=C(Nc1nc2c(F)c(F)c(F)cc2s1)c1ccco1 | x | -4 | -3 | 0 | 4 | 110 | x | x
COc1ccc(-c2nc(CNS(=O)(=O)c3ccc(OC)c(OC)c3)cs2)cc1 | 3 | 2 | 3 | 84* | 10 | 107 | 1 | 105
O=C(O)CCn1c(=S)oc2ccccc21 | -4 | -1 | -1 | 2 | 4 | 94 | x | x
Cc1ccc(C(=O)NN2CCOCC2)cc1[N+](=O)[O-] | x | -3 | x | 0 | -6 | 103 | x | x
CN1CCN(/N=C/c2ccc(-c3ccccc3)cc2)CC1 | 14 | -1 | 2 | 0 | 8 | 102 | x | x
COc1ccc(C)c2sc(N(CCCN(C)C)C(=O)c3ccc(S(=O)(=O)N4CCc5ccccc5C4)cc3)nc12 | x | -2 | 4 | 0 | 22 | 98 | x | x
Cc1ccc(C(=O)N2CCCC(N(C)Cc3ccccc3)C2)s1 (stereo unspecified) | x | -1 | -4 | 0 | 27 | x | x | x
O=C(Cn1c(=O)oc2ccccc21)Nc1ccc(F)cc1 | x | 0 | -10 | 0 | 1 | 108 | x | x
COc1ccccc1N1CCN(/N=C/c2ccc(Cl)c([N+](=O)[O-])c2)CC1 | x | 3 | 3 | 100* | 4 | 101 | 1 | 98
C#CCn1c(=NC(=O)c2ccc(Cl)s2)sc2cccc(OC)c21 | 8 | 0 | -11 | 76* | -40 | 117 | 2 | 99
Cc1ccc(Nc2c([N+](=O)[O-])cc(C(=O)N3CC(=O)Nc4ccccc43)cc2[N+](=O)[O-])c(C)c1 | 1 | -4 | 3 | 100* | -7 | 99 | 2 | 99
COC(=O)c1ccc(COC(=O)c2ccc(CO)cc2)o1 | -3 | 2 | -3 | 3 | 12 | 97 | x | x
Cc1ccc(N(CC(=O)NC(C)(C)C)C(=O)CS(=O)CC(=O)Nc2ccc(F)cc2)cc1 (stereo unspecified) | -1 | -1 | 3 | 0 | 5 | 96 | x | x
Cc1csc(NC(=O)C2CCCCN2S(=O)(=O)c2ccccc2)n1 (stereo unspecified) | 3 | 4 | -7 | 95* | 8 | 78 | -2 | 102
COc1ccc(OC)c(/C=N/NC(=O)c2ccncc2)c1 | x | 4 | 1 | 57* | 7 | 106 | -1 | 99
CN(C)CCCNC1=CC(=O)CC(c2ccccc2)C1 (stereo unspecified) | 1 | 0 | 5 | 80* | 2 | 104 | -1 | 104
COc1ccc(Nc2nc(N)c([N+](=O)[O-])c(NCCO)n2)cc1 | x | -1 | 18 | 1 | 3 | 100 | x | x
Cc1ccc(NC2c3ncccc3C(=O)N2Cc2ccc(F)cc2)cc1 (stereo unspecified) | -4 | 0 | 1 | 76* | 2 | 100 | 0 | 104
Cc1cc(C)c(C(=O)Nc2ccc(S(=O)(=O)Nc3onc(C)c3C)cc2)c(C)c1 | -1 | x | x | 37 | 7 | 110 | -5 | 98
OCCSc1nc(N2CCOCC2)nc(N2CCOCC2)n1 | 0 | 1 | 1 | 40 | 9 | 98 | 3 | 97
CCN(CC(=O)Nc1c(F)cccc1F)C(=O)c1ccc(OCC(=O)N2CCOCC2)c(OC)c1 | x | x | x | x | x | 102 | x | x
CCOc1cccc(/C=C2/NC(=O)N(CC(=O)Nc3cccc(C)c3)C2=O)c1O | -4 | -2 | -9 | 0 | 2 | 105 | x | x
O=C(COC(=O)Cc1c(Cl)cccc1Cl)NCc1ccco1 | x | -2 | -1 | 6 | 9 | 100 | x | x
COc1cccc(NC(=O)c2cccnn2)c1 | x | -3 | 8 | 41* | 17 | 107 | 0 | 98
O=C(Nc1nc(-c2cccs2)cs1)c1ccc(S(=O)(=O)N2CCCC2)cc1 | 2 | -7 | 0 | 19 | -12 | 96 | -1 | 99
CN1C[C@@H]2[C@@H]3C(=O)N(C)C(=O)[C@@H]3[C@](Cc3ccccc3)(C1=O)N2C(=O)c1ccc(Cl)cc1 | x | x | x | x | x | 108 | x | x
